Test results reported in PubChem BioAssay (NCATS).
Where “and” joins values, the source holds several entries; their conditions need not be identical. Equal entries are not always repeated. Results filed as inconclusive are left out. Where a call stands in place of a potency, no number is given. Where a structure was tested more than once in an assay, its records may differ in their call. Calls of active or inactive are those of the source. Unless noted, calls follow the shape of the dose curve; as a rule, active = well fitted curve in the direction sought with a large enough effect; inconclusive = small, poorly fitted or top-dose-only effect, or another doubt; inactive = no such curve, though single readings can be large; an effect the other way counts as inactive or inconclusive.

How the values were obtained:
[1] = High-throughput drug toxicity screening in the BPDCN cell line Gen2.2 (AID 1224824; call rule not given here); settings: Gen2.2 BPDCN cells; at 45.8 µM (top of the series) unless noted
In short: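 Seed 500 exponentially growing Gen2.2 cells/well; add compounds by pin tool; incubate 48 h, 37 °C, 5% CO2; add CellTiter-Glo, 15 min RT; read luminescence. % activity vs DMSO (100%) and bortezomib (0%).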

[2] = High-throughput drug toxicity screening in the BPDCN cell line Cal-1 (AID 1224825; call rule not given here); settings: Cal-1 BPDCN cell viability, qHTS; at 45.8 µM (top of the series) unless noted
In short: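 CellTiter-Glo luminescence after 48 h compound exposure; percent activity scaled with DMSO as 100% and bortezomib (9.2 uM final) as 0%. Cal-1 cells seeded at 500/well in RPMI, 10% FBS, no phenol red.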

[3] = qHTS assay for measurement of the activity of small molecule inhibitors on Zika virus induced Caspase-3 activity in human iPSC derived neural progenitor cells (hNPCs) (AID 1224857); also: nearly all actives have a fitted effect of over 65% in size; also: potency is read from the fitted curve at half-maximal effect
In short: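 Caspase-3/7 induction by a 6-hour ZIKV infection was quantified with a luminescent Caspase-Glo 3/7 reagent incubated 30 minutes at room temperature. Compounds were preincubated with hNPCs for 1 hour; inhibition was calculated against uninfected and infected control wells.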

[4] = qHTS assay for measurement of the activity of small molecule inhibitors on Zika virus induced Caspase-3 activity in human astrocytoma cells (AID 1224859); also: potency is read from the fitted curve at half-maximal effect
In short: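 In SNB-19 cells plated at 250 cells/well and grown 16-20 h, compounds were applied 1 h before ZIKV (2 FFU/cell). Six hours later caspase-3/7 luminescence was recorded.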

[5] = qHTS Screen of the MIPE 4.0 Collection Against Ewings Sarcoma (RDES) (AID 1259252); also: nearly all actives have a fitted effect of over 35% in size; also: potency is read from the fitted curve at half-maximal effect
In short: (§1)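 Viability screen: 48 h incubation at 37C, 95% humidity, 5% CO2 with serially titrated compound, followed by CellTiter-Glo readout.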

[6] = qHTS Screen of the MIPE 4.0 Collection Against Ewings Sarcoma (TC71) (AID 1259253); also: nearly all actives have a fitted effect of over 40% in size; also: potency is read from the fitted curve at half-maximal effect
In short: as §1

[7] = qHTS Screen of the MIPE 4.0 Collection Against Ewings Sarcoma (EW8) (AID 1259255); also: nearly all actives have a fitted effect of over 35% in size; also: potency is read from the fitted curve at half-maximal effect
In short: as §1

[8] = qHTS Screen of the MIPE 4.0 Collection Against Ewings Sarcoma (TC32) (AID 1259256); also: nearly all actives have a fitted effect of over 45% in size; also: potency is read from the fitted curve at half-maximal effect
In short: as §1

[9] = qHTS assay to identify small molecule inhibitors of chordoma cells - UCH-1 (AID 1259355); also: nearly all actives have a fitted effect of over 55% in size
In short: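 Screening used approved and investigational drugs in 15-point titration against 800 seeded cells per well. A fixed combination of auranofin with camptothecin, doxorubicin, rubitecan and topotecan followed compound addition, and growth was scored by CellTiter-Glo after 48hr.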

[10] = qHTS assay to identify small molecule inhibitors of chordoma cells - UCH-2 (AID 1259356)
[11] = P-glycoprotein substrates identified in KB-8-5-11 adenocarcinoma cell line, qHTS therapeutic library screen (AID 1346987); also: nearly all actives have a fitted effect of over 65% in size; also: potency is read from the fitted curve at half-maximal effect
In short: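 Compounds are pinned in dose-response onto KB-8-5-11 cells (500 cells/well, colchicine-free medium) and left 72 h at 37 degree C. CellTiter-Glo luminescence then yields AC50 values.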

[12] = Natriuretic polypeptide receptor (hNpr1) antagonism - Pilot counterscreen GloSensor control cell line (AID 1347045; calls by dose curve)
In short: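 Control counterscreen: luciferase cGMP-biosensor HEK293 cells (no Npr1) received compound for 30 min at room temperature after GloSensor substrate loading. Luminescence was measured before and 20 min after soluble guanylyl cyclase activation by 50 uM nitroprusside.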

[13] = P-glycoprotein substrates identified in KB-3-1 adenocarcinoma cell line, qHTS therapeutic library screen (AID 1346986); also: nearly all actives have a fitted effect of over 60% in size;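 also: potency is read from the fitted curve at half-maximal effect; potency is for cytotoxicity meaning loss of cell viability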
In short: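 In 1536-well format, 500 cells/well received pinned compound titrations and were incubated 72 h, 5% CO2. Viability was read by CellTiter-Glo; cytotoxic if AC50 < 10 uM and efficacy >50%.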

[14] = Identifying Small Molecule Inhibitors of Pancreatic Cancer Stem Cells (SN12C, Adherent) (AID 1259358);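 also: cell survival measured after 48 h of compound exposure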; also: potency is read from the fitted curve at half-maximal effect
In short: (§2)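 Monolayer and spheroid cultures are compared. Spheroids form over 14 days in stem cell medium on hydrogel-coated low-attachment plates, then are exposed to compound for 48 h before CellTiter-Glo luminescence.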

[15] = Identifying Small Molecule Inhibitors of Pancreatic Cancer Stem Cells (SN12C, Spheroid) (AID 1259360); settings: Potency: SN12C spheroid viability; also: potency is read from the fitted curve at half-maximal effect
In short: (§3)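 Luminescent ATP readout (CellTiter-Glo) quantifies surviving cells after a 48 h drug incubation. Normalization uses DMSO wells as no inhibition and media-only wells as full inhibition; bortezomib served as positive control.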

[16] = Identifying Small Molecule Inhibitors of Pancreatic Cancer Stem Cells (Panc1, Adherent) (AID 1259362); settings: Potency: viability; also: potency is read from the fitted curve at half-maximal effect;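 as to viability, % of control: compound exposure lasted 48 h before the viability read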
In short: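 Cytotoxicity read by CellTiter-Glo luminescence after 48 h compound exposure at 37C; percent activity scaled between DMSO-treated cells and cell-free wells. Spheroid formats used cells pre-formed 14 days in stem cell media on hydrogel.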

[17] = Identifying Small Molecule Inhibitors of Pancreatic Cancer Stem Cells (A2780, Spheroid) (AID 1259357); settings: Potency: A2780 spheroid viability;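 also: compound exposure lasted 48 h before the ATP luminescence read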; also: potency is read from the fitted curve at half-maximal effect
In short: as §3

[18] = Identifying Small Molecule Inhibitors of Pancreatic Cancer Stem Cells (A278, Adherent) (AID 1259361); also: nearly all actives have a fitted effect of over 35% in size
In short: as §2

Structure (SMILES) | cell viability, % of control (lower = more cytotoxic) [1] | viability (% of control) [2] | Potency [3] | Potency [4] | Potency [5] | Potency [6] | Potency [7] | Potency [8] | Potency [9] | outcome [10] | Potency [11] | outcome [12] | Potency [13] | Potency [14] | Potency [15] | Potency [16] | Potency [17] | IC50 (viability decrease) [18]
NCCCC(N)(C(=O)O)C(F)F (stereo not given) | 77.2% | 47.4% | inactive | inactive | inactive | inactive | inactive | inactive | inactive | inactive | inactive | inactive |  |  |  |  |  | 
O=c1n(CCCN2CCN(c3cccc(Cl)c3)CC2)nc2ccccn12 | 165% | 100% | inactive | inactive | inactive | inactive | inactive | inactive | inactive | inactive | inactive | inactive |  |  |  |  |  | 
O=NN(CCCl)C(=O)NCCCl | 114% | 103% | inactive | inactive | inactive | inactive | inactive | inactive | inactive | inactive | inactive | inactive |  |  |  |  |  | 
Oc1ccc(C2CNCCc3c2cc(O)c(O)c3Cl)cc1 (stereo not given) | 156% | 66.9% | inactive | inactive | inactive |  | inactive | inactive | inactive | inactive |  | inactive |  |  |  |  |  | 
OC(CCN1CCCCC1)(c1ccccc1)C1CC2C=CC1C2 (stereo not given) | 127% | 107% | inactive | inactive | inactive | inactive | inactive | inactive | inactive | inactive | inactive | inactive | inactive |  |  |  |  | 
CC(=O)NC(C)c1ccc(Oc2ccc(OC(C)C)cc2)cc1 (stereo not given) | 281% | 98.5% | inactive | inactive | inactive | 8.33 µM (active) | 6.62 µM (active) | inactive |  |  | inactive |  |  | inactive | inactive | 4.69 µM (active) |  | 
CCn1cc(C(=O)O)c(=O)c2cc(F)c(N3CCNC(C)C3)c(F)c21 (stereo not given) | 176% | 107% | inactive | inactive | inactive | inactive | inactive | inactive | inactive | inactive |  | inactive |  |  |  |  |  | 
O=C(C1CC1)N1CC[C@@H](Cn2c(-c3ccc(-c4ccc5occc5c4)cc3)nc3cnccc32)C1 | 133% | 95.4% | inactive | inactive | inactive |  | 13.2 µM (active) | inactive |  |  | inactive |  |  | inactive |  |  | 0.469 µM (active) | 
Cc1cn[nH]c1 | 120% | 55.7% | inactive | inactive | 0.0074 µM (active) | 0.0469 µM (active) | 0.059 µM (active) | inactive | inactive | inactive | inactive | inactive | inactive |  |  |  |  | 
Cc1cc(-c2ccc(CC(=O)Nc3ccc(-c4cccnc4)cc3)cc2)ccn1 | 255% | 20.4% | inactive | inactive | 20.9 µM (active) | 16.6 µM (active) | 18.7 µM (active) |  |  |  |  |  |  | inactive | inactive |  |  | 18.7 µM (active)
NC[C@H](O)c1ccc(O)c(O)c1 | 132% | 96.3% | inactive | inactive | inactive | inactive | inactive | inactive | inactive | inactive |  | inactive |  |  |  |  |  | 
CCN(CC)CCCC(C)Nc1ccnc2cc(Cl)ccc12 (stereo not given) | 103% | 21.4% | inactive | inactive | inactive | inactive | inactive | inactive | inactive | inactive | inactive |  | inactive |  |  |  |  | 
CC(C)(C)NCC(O)c1ccc(O)c(CO)c1 (stereo not given) | 76% | 113% | inactive | inactive | inactive | inactive | inactive | inactive | inactive | inactive | inactive | inactive |  |  |  |  |  | 
COc1ccc(COc2cc3oc(=O)c4cc(C(C)O)ccc4c3cc2OC)cc1 (stereo not given) | 14.7% | 33.4% | inactive | inactive | 13.2 µM (active) | 23.5 µM (active) | 20.9 µM (active) | 20.9 µM (active) |  |  | 8.33 µM (active) and 3.66 µM (active) |  |  | inactive | inactive |  | inactive | 
N#CC[C@H](C1CCCC1)n1cc(-c2ncnc3[nH]ccc23)cn1 | 230% |  | inactive | inactive | 18.7 µM (active) | 20.9 µM (active) | 16.6 µM (active) |  |  |  | 26.4 µM (active) |  |  |  | inactive |  |  | 
CCOc1ccn(-c2ccc(F)cc2)c(=O)c1C(=O)Nc1ccc(Oc2ccnc(N)c2Cl)c(F)c1 | 145% | 23.7% | inactive | inactive | 23.5 µM (active) |  |  | 23.5 µM (active) |  |  | 14.8 µM (active) |  |  | 18.7 µM (active) |  | 6.62 µM (active) |  | 
CCOC(=O)N[C@@H]1CC[C@@H]2[C@@H](C1)C[C@H]1C(=O)O[C@H](C)[C@H]1[C@@H]2C=Cc1ccc(-c2cccc(F)c2)cn1 | 14.3% | 20% | inactive | inactive |  | 20.9 µM (active) |  | 18.7 µM (active) |  |  |  |  |  |  | 14.8 µM (active) | inactive |  | 
NC(=O)C1CCCc2c1[nH]c1ccc(Cl)cc21 (stereo not given) | 67% | 67.2% | inactive | inactive | 6.62 µM (active) |  | inactive |  |  |  | inactive |  |  | inactive | inactive | inactive |  | 
Cn1c(=O)c(F)c(Nc2ccc(I)cc2F)c2c(=O)n(C[C@@H](O)CO)cnc21 | 18% | 33% | inactive | inactive |  | inactive | inactive | inactive |  |  | inactive |  |  | 0.418 µM (active) | 8.33 µM (active) |  |  | 
CCOc1cc(C=C2C(=O)N(c3ccccc3)N=C2C)cc(Cl)c1OCC(=O)OC | 14.1% |  | inactive | inactive | 5.26 µM (active) | inactive |  | 5.9 µM (active) |  |  | inactive |  |  | inactive | inactive |  |  | 
COc1cc(Nc2ncc3c(n2)-c2ccc(Cl)cc2C(c2c(F)cccc2OC)=NC3)ccc1C(=O)O | 24.8% | 28.7% | inactive | inactive |  | 1.87 µM (active) | 0.0743 µM (active) | 0.059 µM (active) |  |  | 0.0833 µM (active) |  | 0.103 µM (active) |  | inactive |  |  | 
Cc1oncc1C(=O)Nc1ccc(C(F)(F)F)cc1 | 32.8% | 63.8% | inactive and 2.64 µM (active) | inactive and 2.64 µM (active) | 8.33 µM (active) |  | 20.9 µM (active) |  | inactive | inactive |  | inactive |  |  |  |  | inactive | 11.8 µM (active)
O=C(NOC[C@H](O)CO)c1ccc(F)c(F)c1Nc1ccc(I)cc1F | 14.5% | 41.6% | inactive | inactive | 23.5 µM (active) |  |  |  |  |  | inactive |  |  | 9.35 µM (active) | 0.0053 µM (active) |  |  | 
